Compound activity deposited in PubChem by several laboratories.
A selection: hits, their analogues and other compounds. The true share with any hit is near 7%.
proKLK7 act – activators of human kallikrein-7 zymogen. P49862. purified proKLK7, EDANS-DABCYL substrate fluorescence; 100% is mature enzyme control, 0% vehicle. activation, % at 7 µM. 370,000 tested, 0.9% active. AID 652039;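 active = activation above the mean of all tested compounds plus 3 SD, computed per campaign excluding outliers beyond control limits, cut at about 13% in these data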
ADAM17 inh – inhibitors of human ADAM17 | recombinant ADAM17, EDANS/DABCYL FRET peptide cleavage | inhibition, % at 6.95 µM | 370,000 tested, 0.83% active;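 active = inhibition above the mean of compounds lying between control limits plus 3 SD, set per campaign, cut at about 8.5% in these data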;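 note: 0% = DMSO-only wells as the low control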
GRIN3A LBD mod – NR3A (human) ligand-binding domain modulation. NR3A LBD differential scanning fluorimetry, Tm shift; 0% = protein alone, 100% = glycine-bound protein. Tm shift relative to glycine control, % at 25 µM. 340,000 tested, 2.5% active. AID 1259313;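 active = melting temperature shift of at least 10% of the positive control shift, at one fixed dose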
rCAG RNA binder – binds r(CAG) RNA repeats. r(CAG) RNA repeat, TO-PRO-1 dye displacement fluorescence. inhibition, % at 3 µM. 370,000 tested, 1.3% active. AID 651821;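 active = inhibition above the plate cutoff, the mean of all test compounds on that plate plus 3 SD, cut at about 35% in these data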;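 note: 0% = DMSO alone and 100% = 100 µM mitoxantrone as full dye displacement; higher means more dye released from RNA so lower well fluorescence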
AHR activator – activates the human aryl hydrocarbon receptor | activation, % at 5 µM | 320,000 tested, 2.5% active | AHR-responsive luciferase reporter cells, luminescence; in the data active = activation above about 47%;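 note: 0% = vehicle wells and 100% = reference agonist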
ADAM10 inh – ADAM10 inhibition, QFRET primary screen. O14672. recombinant ADAM10, EDANS/DABCYL FRET peptide cleavage, 3 h. inhibition, % at 7 µM. 370,000 tested, 0.62% active. AID 720582;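 active = inhibition above a per-campaign cutoff equal to the mean of compounds falling between control-based bounds plus 3 SD, cut at about 20% in these data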;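 note: 0% = DMSO wells while the 100% control is not disclosed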
Target sequence (O14672 214-748 limits assumed): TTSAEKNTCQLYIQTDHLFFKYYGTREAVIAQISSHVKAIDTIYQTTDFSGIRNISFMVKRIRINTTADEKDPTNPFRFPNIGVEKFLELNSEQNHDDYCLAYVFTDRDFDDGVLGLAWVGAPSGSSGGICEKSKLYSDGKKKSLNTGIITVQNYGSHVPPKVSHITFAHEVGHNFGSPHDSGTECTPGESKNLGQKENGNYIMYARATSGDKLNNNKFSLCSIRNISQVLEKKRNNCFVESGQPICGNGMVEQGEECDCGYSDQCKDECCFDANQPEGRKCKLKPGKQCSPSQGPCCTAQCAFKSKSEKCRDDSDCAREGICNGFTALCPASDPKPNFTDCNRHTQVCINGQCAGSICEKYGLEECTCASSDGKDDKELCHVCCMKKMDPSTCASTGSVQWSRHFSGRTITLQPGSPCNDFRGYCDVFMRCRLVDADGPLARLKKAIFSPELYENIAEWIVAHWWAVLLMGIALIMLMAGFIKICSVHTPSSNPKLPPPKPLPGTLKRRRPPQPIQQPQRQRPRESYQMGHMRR
rCAG bind conf – r(CAG) RNA repeat binding, confirmation; shares compounds with rCAG RNA binder; TO-PRO-1 dye displacement fluorescence; inhibition, % at 3 µM; 4,300 tested, 70% active;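 active = inhibition above a per-plate cutoff, the mean inhibition of sample wells plus 3 SD, cut at about 35% in these data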;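 note: loss of TO-PRO-1 fluorescence as compound displaces dye from 1x1 AA loop RNA; 0% = DMSO only wells and 100% = 100 µM mitoxantrone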
dCAG dye counter – counter-screen for rCAG RNA binders: DNA CAG dye complex inhibitors | shares compounds with rCAG RNA binder | d(CAG) DNA oligo TO-PRO-1 dye displacement, fluorescence | inhibition, % at 3 µM | 4,300 tested, 94% active;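 active = inhibition above its plate's cutoff, the mean test-well inhibition plus 3 SD, cut at about 4.8% in these data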;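 note: 0% = DNA dye mix with DMSO and 100% = 100 µM mitoxantrone; hits displace the dye from DNA and so lower well fluorescence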
The depositor's hits bear a star; / = no result given.

SMILES | proKLK7 act | ADAM17 inh | GRIN3A LBD mod | rCAG RNA binder | AHR activator | ADAM10 inh | rCAG bind conf | dCAG dye counter
C=CCn1c(SCc2ccc(Br)cc2F)nc2cc(C(=O)O)ccc2c1=O | 0 | -15 | -4 | 57* | 1 | -30 | 60* | 22*
CC1(/[N+]([O-])=C/c2ccccc2F)CCCCC1=O (stereo not given) | 0 | 0 | -1 | -3 | 10 | 0 | / | /
O=C(CSc1ccccc1)Nc1ccc(S(=O)(=O)Nc2ncccn2)cc1 | 0 | -6 | -1 | 2 | 0 | -2 | / | /
CCOc1ccccc1C(=O)Nc1ccc(S(=O)(=O)Nc2cc(OC)nc(OC)n2)cc1 | 0 | 2 | -7 | 51* | 5 | 8 | 28 | 7.6*
O=[N+]([O-])c1ccc(S(=O)(=O)Nc2ccc(-c3ccccc3)cc2)cc1 | -1 | 5 | / | 45* | / | 15 | 35* | 8.7*
CN(C)CCC(=O)C(Cc1ccccc1)c1ccccc1 (stereo not given) | 0 | -22 | 1 | 35* | -3 | 10 | -1 | -1
C=CS(=O)(=O)N(Cc1nnn(Cc2ccccc2)c1Br)[C@@H](CC(C)C)C(=O)OC | 0 | 0 | / | 0 | / | -5 | / | /
CC1=Nc2ccccc2/C1=C/c1c(N)n2c(S(=O)(=O)C(C)C)nsc2nc1=O | 1 | -5 | 9 | 73* | 7 | -22 | 59* | 21*
Cc1c(-c2cccc(Cl)c2)nc2ccccc2c1C(=O)NC1CC1 | 0 | -1 | -21 | -1 | / | -6 | / | /
Cc1cc(C)cc(C(=O)OCCCN(C)C2CN(Cc3cn(Cc4ccccc4C(F)(F)F)nn3)S(=O)(=O)C2)c1 (stereo not given) | 0 | 2 | / | 0 | / | 10 | / | /
COc1ccc2oc(/C=C/N(C)C)c(C(=O)c3ccc(Cl)cc3)c2c1 | 0 | -6 | -12 | 40* | 5 | -26 | 11 | 9.7*
CC(=O)c1cccc(NC(=S)NNC(=O)c2ccc(C)c([N+](=O)[O-])c2)c1 | 0 | 2 | 3 | 41* | 2 | 7 | 38* | 15*
CCOC(=O)C1=C(C)N=c2s/c(=C/c3ccc(OCC(=O)O)cc3)c(=O)n2C1c1ccc(F)cc1 (stereo not given) | 1 | -2 | 0 | 69* | 0 | 8 | 77* | 36*
C=CCNC(=O)CN(C(=O)Cc1cccc(OC(F)(F)F)c1)c1cccc(Br)c1 | 0 | 2 | / | 0 | / | 9 | / | /
Brc1ccccc1OCCOCCOc1cccc2cccnc12 | 0 | -4 | 1 | -6 | 9 | -4 | / | /
COc1ccc(Cl)cc1C(=O)NCCc1ccc(S(=O)(=O)NC(=O)NC2CCCCC2)cc1 | 1 | 2 | -2 | 41* | -2 | 5 | 31 | 8.0*
CC1(C(=O)NS(=O)(=O)c2cccs2)CCN1C(=O)c1ccccc1CCc1ccccc1 (stereo not given) | -1 | 2 | / | 44* | / | -3 | 34 | 7.0*
CC(=O)N[C@@H]1C[C@@H]2O[C@H](CO)CC[C@@H]2O[C@@H]1CCc1ccc(-c2ccc(F)cc2)cc1 | 0 | 0 | / | 4 | / | -1 | / | /
Cc1ccccc1/C=C1\SC(=S)N(/N=C/c2cc([N+](=O)[O-])ccc2O)C1=O | 1 | -3 | 7 | 37* | 0 | 4 | 34 | 10*
Cc1ccc(S(=O)(=O)Nc2cccc(S(=O)(=O)Nc3ccccc3C(=O)O)c2)c(C)c1 | 0 | -6 | -4 | 67* | -2 | -11 | 65* | 26*
Cc1ccc(-c2cc(C(=O)N/N=C/c3ccc([N+](=O)[O-])o3)c3ccccc3n2)o1 | 10 | -86 | -3 | 29 | / | -270 | / | /
CCOc1cc(/C=C2\SC(=S)N(NS(=O)(=O)c3ccc(C)cc3)C2=O)ccc1O | 0 | 2 | -5 | 70* | 2 | 4 | 50* | 19*
COc1ccccc1C(=O)Nc1ccc(S(=O)(=O)Nc2nccs2)cc1 | 0 | -2 | -1 | 22 | -2 | 5 | / | /
CCOc1ccc(S(=O)(=O)N(CC)CC)cc1NC(=O)c1ccc(N2CCCC2=O)cc1 | 0 | 2 | 0 | -5 | 1 | -6 | / | /
COc1ccc(-c2cc(C(=O)Nc3ccc(S(=O)(=O)Nc4ncccn4)cc3)c3ccccc3n2)cc1 | -3 | -9 | -8 | 58* | 1 | -7 | 56* | 22*
SMILES | proKLK7 act | ADAM17 inh | GRIN3A LBD mod | rCAG RNA binder | AHR activator | ADAM10 inh | rCAG bind conf | dCAG dye counter
O=C(C(=O)N1CCN(S(=O)(=O)c2cccc3ccccc23)CC1)c1cccc(C(F)(F)F)c1 | 1 | 5 | / | 5 | / | 12 | / | /
O=S(=O)(Nc1ncnc2scc(-c3ccc(F)cc3)c12)c1cc(F)ccc1F | -1 | -3 | 1 | 54* | 2 | 3 | 55* | 20*
CCN(CC)S(=O)(=O)c1ccc(NC(=O)COC(=O)c2cc(S(=O)(=O)Nc3ccc(OC)cc3)ccc2O)cc1 | 0 | 0 | 21* | 36* | -2 | 1 | 61* | 26*
CC(C)CN1C(=O)[C@@]2(CC(=O)N(C)C2c2ccccc2)c2cc(-n3cc(C(C)(C)O)nn3)ccc21 (stereo not given in full) | 0 | 1 | / | -2 | / | -1 | / | /
O=C(O)c1ccc(N/N=C/c2cc3ccccc3nc2Cl)cc1 | 1 | -18 | 3 | 12 | 28 | -38 | / | /
COC(=O)c1ccc2nc(-c3ccc(C)cc3)c(Cc3ccccc3)n2c1 | -3 | -17 | / | 11 | / | -75 | / | /
CC(C)C[C@@H](COCc1cccc(Cl)c1)N1CCN(C(=O)c2ccc(C(F)(F)F)cc2)CCC1=O | 0 | 3 | / | 0 | / | 10 | / | /
Cc1onc(-c2c(F)cccc2Cl)c1C(=O)OCN1C(=O)c2ccccc2C1=O | 0 | 4 | 2 | -2 | 4 | -18 | / | /
CC(C)(C)S(=O)N1Cc2cc(C(=O)O)nc(-c3cccc(-c4cc5ccccc5o4)c3)c2[C@H]1CCO (stereo not given in full) | 0 | -3 | / | 39* | / | -14 | 35* | 13*
Cc1ccc(S(=O)(=O)NCCC(=O)Nc2cccc(Cl)c2)cc1 | 1 | -1 | -17 | 2 | 3 | 15 | / | /
CCCCc1ccc(S(=O)(=O)NC(=O)C2(C)CCN2C(=O)CCc2cccs2)cc1 (stereo not given) | 0 | -1 | / | 44* | / | -1 | 36* | 9.9*
CCOc1cc(C2Nc3ccccc3C(=O)N2c2ccccc2OC)ccc1O (stereo not given) | 9 | -72 | -2 | -1 | 5 | -290 | / | /
